Assay results reported in PubChem BioAssay (NCI).
Compounds without any hit were thinned out: in the full panel of roughly 83,000, 20% have a hit.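 The endpoint reported here, percent growth, reads 100 for growth as untreated, 0 for no net growth and -100 for all cells dead.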 Values without a mark were called inactive. Calls of active or inactive are those of the source. Rule for the calls: active = growth percent below 10; inactive = the rest.

Key:
Assay in all cases: NCI-60 one-dose screen, 48 h (100 = growth as untreated, 0 = no growth, -100 = all killed)
[1] = test system: SR leukemia; settings: 10 µM unless noted
[2] = test system: RPMI-8226 leukemia; settings: 10 µM unless noted
[3] = test system: OVCAR-8 ovarian; settings: 10 µM unless noted
[4] = test system: OVCAR-5 ovarian; settings: 10 µM unless noted
[5] = test system: OVCAR-4 ovarian; settings: 10 µM unless noted
[6] = test system: SK-OV-3 ovarian; settings: 10 µM unless noted
[7] = test system: IGROV1 ovarian; settings: 10 µM unless noted
[8] = test system: OVCAR-3 ovarian; settings: 10 µM unless noted
[9] = test system: HS 578T breast; settings: 10 µM
[10] = test system: NCI/ADR-RES ovarian; settings: 10 µM unless noted
[11] = test system: BT-549 breast; settings: 10 µM unless noted
[12] = test system: MDA-MB-435 melanoma; settings: 10 µM unless noted
[13] = test system: SW-620 colon; settings: 10 µM unless noted
[14] = test system: MCF7 breast; settings: 10 µM unless noted
[15] = test system: HCT-116 colon; settings: 10 µM unless noted
[16] = test system: HCC-2998 colon; settings: 10 µM unless noted
[17] = test system: KM12 colon; settings: 10 µM unless noted
[18] = test system: T-47D breast; settings: 10 µM unless noted

SMILES | growth [1] | growth [2] | growth [3] | growth [4] | growth [5] | growth [6] | growth [7] | growth [8] [%] | growth [9] | growth [10] | growth [11] | growth [12] | growth [13] | growth [14] | growth [15] | growth [16] | growth [17] | growth [18]
CN1CCN(Cc2ccc(NC(=O)c3cncc(C#Cc4ncc5ccccn45)c3)cc2C(F)(F)F)CC1 | 15.6% | 21.1% | 24.7% | 32.8% | 7.89% (active) | 19.6% | 17.9% | 36.9 | 7.01% (active) | 27.7% | 39.3% | 28.1% | 1.35% (active) | -6.36% (active) | -51.5% (active) | 48.6% | 4.65% (active) | –
CCc1ccc(Nc2cc(C)c3ccc(O)cc3n2)cc1 | 43.9% | 29.9% | 80% | 83.7% | 75.7% | 90.1% | 53.8% | 81 | 87.6% | – | 88.3% | 28.5% | 78.5% | 63.9% | 56.8% | -59.8% (active) | 53.9% | 55.3%
O=[N+]([O-])c1cccc(N=C(Nc2cccc([N+](=O)[O-])c2)c2ccccc2)c1 | 70.4% | 58.2% | 93.4% | 99.9% | 84.7% | 107% | 84.4% | 88.2 | 97.9% | 75.6% | 82% | 78.4% | 101% | 68.9% | 58.1% | 93.2% | 84.2% | –
CC(C)OC(=O)c1ccc([N+](=O)[O-])cc1 | 102% | 98.5% | 108% | 112% | 111% | 107% | 119% | – | 112% | 104% | 113% | 125% | 109% | 117% | 110% | 113% | 113% | 108%
O=C(OCc1ccc2c(Br)cc(Br)c(O)c2n1)c1cc2ccccc2[nH]1 | 3.2% (active) | -25.2% (active) | -23.7% (active) | -85.4% (active) | -21.2% (active) | 68.8% | -91.5% (active) | – | -4.51% (active) | -55.2% (active) | -84.3% (active) | -80.6% (active) | -69.2% (active) | -35.5% (active) | -72.9% (active) | -77.7% (active) | -19% (active) | -69.5% (active)
COc1ccc(-c2nc(-c3cc(OC)cc(OC)c3)[nH]c2-c2ccc(OC)cc2)cc1 | 25.3% | -11.6% (active) | 58.1% | 77.7% | 59.7% | 85.6% | 71.7% | – | 81.5% | 53.9% | 51% | 48.7% | 73.6% | 34.9% | 40.8% | 42.9% | 46.5% | 6.56% (active)
CCOc1cccc(/C=N/NC(=O)c2ccc(Nc3ccnc(C(F)(F)F)c3)cc2)c1O | 68.7% | -23.6% (active) | 24.7% | 13.9% | 31.3% | 10.9% | -9.15% (active) | – | 11.3% | 49.3% | 14.6% | 40.2% | 32.1% | -1.78% (active) | 7.55% (active) | 35.3% | 24.8% | 3.07% (active)
O=c1cc(N2CCOCC2)oc2c(-c3ccc4c(c3)OCCO4)csc12 | 13.9% | -0.399% (active) | 13.8% | 18.1% | 11.5% | -17.3% (active) | -9.54% (active) | – | -7.53% (active) | 16.5% | 5.39% (active) | 14.7% | 37.6% | 7.92% (active) | 14.4% | 33.2% | 31.7% | -15% (active)
CN1CCN(Cc2ccc(NC(=O)c3cccc(C#Cc4cnc(N)c5ncccc45)c3F)cc2C(F)(F)F)CC1 | -3.15% (active) | -9.88% (active) | -49.3% (active) | -5.62% (active) | 49.6% | 22.3% | – | 73.2 | 18% | 61.3% | 62% | -82.7% (active) | -49.9% (active) | -65.1% (active) | -67.5% (active) | 67.3% | 1.2% (active) | 79.9%
NCCCOc1cc2ccccc2cc1C(=O)NCCCOc1cc2ccccc2cc1C(=O)Nc1ccc(Cl)cc1O | -7.88% (active) | -18.3% (active) | -57.6% (active) | -92.5% (active) | -77.4% (active) | -80.4% (active) | -31.6% (active) | – | 14.5% | 29.2% | -39.8% (active) | -85.5% (active) | -73.9% (active) | -93.5% (active) | -85.8% (active) | -92.3% (active) | -2.6% (active) | -67.6% (active)
Fc1ccc2nc(-c3ccc(-c4noc(-c5ccc(Cl)cc5)n4)cc3)[nH]c2c1 | 95.6% | 106% | 108% | 113% | 114% | 113% | 115% | – | 108% | 100% | 93.9% | 105% | 107% | 105% | 95.6% | 106% | 93.1% | 92.9%
COc1cc(Nc2ccnc3ccc(Br)cc23)cc(OC)c1OC | 15.7% | 30.4% | 36.6% | 51.6% | 62.5% | 36.6% | 38.2% | 29.8 | – | – | 53.7% | -41.5% (active) | 19.4% | 15.5% | 21.7% | 71.4% | 21% | 40.9%
CNC(=O)c1cc(Oc2ccc(NC(=O)c3nc(S(C)(=O)=O)n(C)c3-c3ccc(F)cc3)cc2)ccn1 | 60.2% | 55.6% | 75.8% | 104% | 67.1% | 58.9% | 54.3% | – | 76.9% | 77.8% | 80.6% | 79.4% | 72.1% | 79% | 64.2% | 93.8% | 21.9% | 61.5%
O=c1c2sc3ncc(Cl)cc3c2nnn1-c1cccc(Cl)c1 | 77.7% | 82.4% | 79.8% | 86.2% | -7.2% (active) | 40.7% | 63% | 24.7 | – | – | 85.4% | 66.9% | 80.5% | 82.5% | 31.3% | 125% | 87.4% | 74.7%
Cc1cc(Cl)c2ccc(N(C)C)cc2n1 | 87.3% | 97% | 102% | 105% | 105% | 97.4% | 106% | – | 96.9% | 104% | 111% | 102% | 99.5% | 92.1% | 105% | 101% | 104% | 90.7%
COC(=O)c1ccc(NC(N)=NCCC(C)(C)c2ccc(C(F)(F)F)cc2)nc1 | -22.2% (active) | -48.8% (active) | 50.1% | 74.2% | 31.6% | 60.2% | 54.7% | – | 75.5% | 36.6% | 42.6% | 50.1% | 25% | 10% | 8.17% (active) | -54% (active) | – | -3.4% (active)
CCOC(=O)NNc1cccc(Cl)c1 | 102% | 98.8% | 106% | 88.3% | 106% | 105% | 94.9% | – | 104% | 99.3% | – | 107% | 102% | 105% | 111% | 99.9% | 116% | 119%
NC(N)=N/N=C/c1ccccc1 | 96% | 89.1% | 99.5% | 93.2% | 101% | 101% | 108% | – | 101% | 104% | 102% | 93.6% | 104% | 93% | 92.8% | 98.1% | 103% | 94%
